Experimental data taken from PubChem BioAssay (Tox21).
Where “and” joins values, the source holds several entries; their conditions need not be identical. Identical values can stand only once. Records with an inconclusive call do not appear. Some compounds were tested as several samples or in several runs, with calls that do not always agree. Calls of active or inactive are those of the source. Unless noted, calls follow the shape of the dose curve; as a rule, active = well fitted curve in the direction sought with a large enough effect in the repeat runs; inconclusive = weak or mixed curves; inactive = no such curve, though single readings can be large; an effect the other way counts as inactive or inconclusive.

Legend:
[1] = biological target: Androgen receptor (Homo sapiens) (UniProt P10275); assay: qHTS assay to identify small molecule antagonists of the androgen receptor (AR) signaling pathway using the MDA cell line in the presence of 0.5 nM R1881 (AID 1259243); also: nearly all actives have a fitted effect of over 50% in size; also: potency is read from the fitted curve at half-maximal effect
In short: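 Luminescence from an AR/GR-responsive MMTV-luciferase construct in MDA-kb2 breast carcinoma cells, read 30 min after ONE-Glo, following 16 hr co-treatment with compounds and 0.5 nM R1881.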

[2] = qHTS assay to identify small molecule HDAC inhibitors (AID 1259364); also: potency is read from the fitted curve at half-maximal effect;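 also: wild-type HCT-116 cells with endogenous class I/II HDAC activity; nearly all actives have a fitted effect of over 45% in size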; as to activity change, negative = inhibition: top concentration of the series differs between compounds
In short: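 HCT-116 wt cells, 1,500/well, overnight attach. Compounds (DMSO) 2 h, 37 °C. HDAC-Glo I/II, 30 min RT. Luminescence.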

[3] = qHTS assay to identify small molecule HDAC inhibitors - cell viability counter screen (AID 1259365); also: series mostly up to about 92 µM; nearly all actives have a fitted effect of over 50% in size
In short: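 HCT-116 wild-type, overnight attachment; 2hr drug exposure, 37C; CellTiter-Glo luminescent ATP readout after 30min RT.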

[4] = qHTS assay to identify small molecule agonists of the sonic hedgehog signaling (Shh) pathway - cell viability counter screen (AID 1259366); also: nearly all actives have a fitted effect of over 50% in size; also: potency is read from the fitted curve at half-maximal effect
In short: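 Compounds in DMSO were pin-transferred onto 3T3 Gli1-Luc cells that had settled 4hr; plates then stood 24hr at 37C and 5% CO2. One hour before the end, CellTiter-Fluor was added and fluorescence recorded.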

[5] = qHTS assay to identify small molecule antagonists of the sonic hedgehog signaling (Shh) pathway - cell viability counter screen (AID 1259367); also: nearly all actives have a fitted effect of over 55% in size; also: potency is read from the fitted curve at half-maximal effect
In short: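 CellTiter-Fluor signal in conditioned medium-stimulated 3T3 Gli1-Luc cells, 23 hr compound exposure, 37C.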

[6] = qHTS assay to identify small molecule agonists of the sonic hedgehog signaling (Shh) pathway (AID 1259368; calls by dose curve; also: nearly all actives have a fitted effect of over 15% in size; also: potency is read from the fitted curve at half-maximal effect;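 as to activity change: NIH/3T3-derived 3T3Gli1-Luc cells carrying a stable Gli1-driven firefly luciferase reporter; series mostly up to about 92 µM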)
In short: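 Following a 24 hr incubation with DMSO-dissolved compounds at 37 C, 5% CO2, Gli1-Luc NIH/3T3-derived cells received luciferase reagent for 30 min at room temperature prior to luminescence measurement.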

[7] = qHTS assay to identify small molecule antagonists of the sonic hedgehog signaling (Shh) pathway (AID 1259369; calls by dose curve; also: nearly all actives have a fitted effect of over 45% in size; also: potency is read from the fitted curve at half-maximal effect)
In short: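 Read-out is luminescence from a firefly luciferase gene controlled by the Gli1 response element, in 3T3Gli1-Luc cells pre-incubated 4hr then exposed to compounds and conditioned medium for 24hr.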

[8] = biological target: Estrogen receptor (Homo sapiens) (UniProt P03372); assay: qHTS assay to identify small molecule antagonists of the estrogen receptor alpha (ER-alpha) signaling pathway using the BG1 cell line in the presence of 0.1 nM 17-beta-estradiol (AID 1259244); also: nearly all actives have a fitted effect of over 50% in size; also: potency is read from the fitted curve at half-maximal effect
In short: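 Luciferase signal from VM7Luc4E2 ERE-reporter cells, co-dosed with test compound and 0.1 nM final 17beta-estradiol for 22 h, read with ONE-Glo.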

[9] = biological target: Estrogen receptor beta (Homo sapiens) (UniProt Q92731); assay: qHTS assay to identify small molecule agonists of the estrogen receptor beta (ER-beta) signaling pathway (AID 1259377; active = well fitted activation curve with a large enough effect in the signal ratio in the repeat runs, not every such curve was filed as active; the % refers to the signal ratio)
In short: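 qHTS in ER-beta-UAS-bla HEK293T cells: 6 hr settling, then 16 hr compound at 37C, then LiveBLAzer substrate 2 h at RT before fluorescence reading.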

[10] = qHTS assay to identify small molecule phospholipidosis (PLD) inducers (AID 1259344; active = well fitted curve in the direction sought with a large enough effect; an effect the other way counts as inactive or inconclusive)
In short: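 Accumulated phospholipid, stained red by LipidTOX during 24 h compound treatment of HepG2 cells at 37 C, is quantified from images as pit number and intensity, normalised per cell using Hoechst-stained nuclei.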
% is scaled to controls: 0 for no effect and ±100 for the full control effect.

Estrogen receptor (Homo sapiens), sequence (P03372 whole entry, looked up): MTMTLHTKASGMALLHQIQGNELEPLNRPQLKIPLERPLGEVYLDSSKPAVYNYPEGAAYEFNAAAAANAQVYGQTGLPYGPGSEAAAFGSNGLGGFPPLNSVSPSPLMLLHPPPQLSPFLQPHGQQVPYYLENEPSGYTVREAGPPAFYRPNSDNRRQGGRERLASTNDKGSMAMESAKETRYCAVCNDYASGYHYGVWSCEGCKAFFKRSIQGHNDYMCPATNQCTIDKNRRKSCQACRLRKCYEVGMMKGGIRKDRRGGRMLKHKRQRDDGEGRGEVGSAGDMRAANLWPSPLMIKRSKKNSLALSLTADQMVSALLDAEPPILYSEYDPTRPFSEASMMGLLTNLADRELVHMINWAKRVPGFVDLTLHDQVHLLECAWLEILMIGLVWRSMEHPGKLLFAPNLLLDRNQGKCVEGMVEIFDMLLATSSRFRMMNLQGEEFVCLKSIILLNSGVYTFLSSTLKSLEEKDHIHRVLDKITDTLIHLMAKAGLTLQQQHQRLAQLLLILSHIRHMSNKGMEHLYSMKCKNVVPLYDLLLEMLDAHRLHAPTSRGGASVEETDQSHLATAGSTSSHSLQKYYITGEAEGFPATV
Androgen receptor (Homo sapiens), sequence (P10275 whole entry, looked up): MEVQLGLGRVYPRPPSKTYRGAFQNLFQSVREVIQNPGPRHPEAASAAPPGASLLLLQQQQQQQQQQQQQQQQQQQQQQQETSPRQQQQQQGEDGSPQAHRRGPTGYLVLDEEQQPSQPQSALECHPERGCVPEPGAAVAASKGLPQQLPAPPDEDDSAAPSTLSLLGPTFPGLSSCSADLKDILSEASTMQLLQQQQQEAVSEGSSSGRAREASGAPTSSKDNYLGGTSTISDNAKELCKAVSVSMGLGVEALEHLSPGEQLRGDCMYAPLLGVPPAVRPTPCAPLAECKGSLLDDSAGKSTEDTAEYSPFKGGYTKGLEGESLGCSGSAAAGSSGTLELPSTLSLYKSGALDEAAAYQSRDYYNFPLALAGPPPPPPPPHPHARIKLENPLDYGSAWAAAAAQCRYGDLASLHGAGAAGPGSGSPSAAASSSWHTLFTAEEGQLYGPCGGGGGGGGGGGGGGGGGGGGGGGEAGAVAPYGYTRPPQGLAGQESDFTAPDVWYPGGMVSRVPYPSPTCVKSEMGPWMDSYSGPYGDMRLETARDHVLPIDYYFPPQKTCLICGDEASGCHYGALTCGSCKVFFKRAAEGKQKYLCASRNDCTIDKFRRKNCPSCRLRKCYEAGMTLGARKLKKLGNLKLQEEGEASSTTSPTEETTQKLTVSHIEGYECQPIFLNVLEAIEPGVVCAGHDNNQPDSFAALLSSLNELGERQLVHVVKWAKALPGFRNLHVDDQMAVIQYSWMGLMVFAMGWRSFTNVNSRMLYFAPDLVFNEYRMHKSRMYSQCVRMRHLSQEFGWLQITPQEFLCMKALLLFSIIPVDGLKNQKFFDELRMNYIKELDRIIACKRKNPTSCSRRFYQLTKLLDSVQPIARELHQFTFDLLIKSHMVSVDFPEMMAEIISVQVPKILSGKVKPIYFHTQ
Estrogen receptor beta (Homo sapiens), sequence (Q92731 whole entry, looked up): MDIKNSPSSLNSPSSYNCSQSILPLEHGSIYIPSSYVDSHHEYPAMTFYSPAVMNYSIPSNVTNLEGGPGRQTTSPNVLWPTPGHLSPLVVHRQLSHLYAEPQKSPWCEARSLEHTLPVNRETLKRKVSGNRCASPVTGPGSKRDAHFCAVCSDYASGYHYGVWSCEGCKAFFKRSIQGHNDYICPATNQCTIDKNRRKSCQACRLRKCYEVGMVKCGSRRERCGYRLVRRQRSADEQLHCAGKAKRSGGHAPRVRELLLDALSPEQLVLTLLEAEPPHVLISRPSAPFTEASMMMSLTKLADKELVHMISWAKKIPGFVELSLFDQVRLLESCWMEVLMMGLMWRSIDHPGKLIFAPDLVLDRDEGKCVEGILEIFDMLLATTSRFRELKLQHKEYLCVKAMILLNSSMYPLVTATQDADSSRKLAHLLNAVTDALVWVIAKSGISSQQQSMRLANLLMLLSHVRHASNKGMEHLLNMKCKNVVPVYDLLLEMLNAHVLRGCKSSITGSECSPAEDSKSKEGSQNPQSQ

CCC1CCCCC1
inactive: Potency [1] | Potency [2] | Potency [3] | Potency [4] | Potency [5] | Potency [6] | Potency [7]

CCN=c1cc2oc3cc(NCC)c(C)cc3c(-c3ccccc3C(=O)OCC)c-2cc1C
active: Potency [1] 122 nM and 217 nM | Potency [8] 86 nM and 306 nM | Potency [7] 1.08 µM and 545 nM
inactive: Potency [2] | Potency [5] | Potency [6] | Potency [9]

CN(C)CCOC(c1ccccc1)c1ccccc1 (tested in a mixture with another compound)
inactive: Potency [1] | Potency [2] | Potency [3] | Potency [4] | Potency [6] | Potency [9]
active: Potency [5] 61.6 µM | Potency [7] 24.5 µM

C=CC(=O)OCCC#N
inactive: Potency [1] | Potency [2] | Potency [3] | Potency [4] | Potency [5] | Potency [6] | Potency [7]

O=C(Oc1ccccc1)c1cccc(C(=O)Oc2ccccc2)c1
inactive: Potency [1] | Potency [3] | Potency [4] | Potency [7]
active: Potency [2] 0.0885 µM | Potency [6] 2.29 µM

CN(C)c1ccc(N=NS(=O)(=O)O)cc1
active: Potency [1] 22.9 µM | Potency [6] 16.2 µM | Potency [7] 12.2 µM
inactive: Potency [10] | Potency [3] | Potency [4]

Nc1ccc2cc3ccc(N)cc3nc2c1
inactive: Potency [10] | Potency [2] | Potency [6] | Potency [7]
inactive and 10.6 µM (active): Potency [1]

O=C(NO)c1ccccc1
inactive: Potency [1] | Potency [10] | Potency [3] | Potency [6]
active: Potency [4] 26 µM | Potency [7] 29.2 µM

N#CSCSc1nc2ccccc2s1
active: Potency [2] 19.3 µM | Potency [4] 10.9 µM | Potency [5] 24.3 µM | Potency [7] 1.93 µM
inactive: Potency [1] | Potency [3] | Potency [6]

CCCCOCC
inactive: Potency [1] | Potency [2] | Potency [3] | Potency [4] | Potency [5] | Potency [6] | Potency [7] | Potency [9]

Oc1ccc(-c2ccccc2)c(Cl)c1
active: Potency [1] 1.93 µM
inactive: Potency [8] | Potency [2] | Potency [3] | Potency [6] | Potency [7]

CC1(C)C(=O)N(Br)C(=O)N1Br
inactive: Potency [1] | Potency [2] | Potency [3] | Potency [4] | Potency [5] | Potency [6] | Potency [7]

C=C1C(C)(C)[C@@]2(Cl)C(Cl)[C@]1(Cl)C(Cl)(Cl)C2(Cl)Cl (some centres undefined)
inactive: Potency [8] | Potency [2] | Potency [3] | Potency [5] | Potency [6]
active: Potency [1] 60 µM | Potency [7] 21.3 µM

CN1CCN(C2Cc3ccccc3Sc3ccc(Cl)cc32)CC1 (centres undefined)
inactive: Potency [8] | Potency [2] | Potency [3] | Potency [6] | Potency [9]
active: Potency [1] 29.8 µM | Potency [7] 6.68 µM

C[n+]1c2cc(N)ccc2cc2ccc(N)cc21 (tested in a mixture with another compound)
active: Potency [1] 13.3 µM
inactive: Potency [10] | Potency [2] | Potency [3] | Potency [6]

CC1(C)COCN1
inactive: Potency [1] | Potency [2] | Potency [3] | Potency [4] | Potency [5] | Potency [6] | Potency [9]

CCCC(O)C(O)CO (centres undefined)
inactive: Potency [1] | Potency [2] | Potency [3] | Potency [4] | Potency [5] | Potency [6] | Potency [7]

Cc1oc(-c2ccccc2)nc1CCOc1ccc(C[C@H](Nc2ccccc2C(=O)c2ccccc2)C(=O)O)cc1
inactive: Potency [1] | Potency [8] | Potency [2] | Potency [6]
active: Potency [4] 43.3 µM | Potency [5] 48.6 µM

CCOC(=O)C1=C(C)NC(C)=C(C(=O)OCC)C1c1ccccc1/C=C/C(=O)OC(C)(C)C
active: Potency [1] 23.7 µM | Potency [5] 29.8 µM | Potency [7] 29.8 µM
inactive: Potency [10] | Potency [2] | Potency [3] | Potency [6]

CCN1CCN(c2cc(-c3ccc(F)cc3)c3c(n2)CCCCCC3)CC1
inactive: activity, negative = inhibition [1] -22% [at 19 µM] | PLD induction [10] 12.7% [at 7.66 µM] | activity change, negative = inhibition [2] 1.74% [at 19 µM] | activity change, negative = cytotoxicity [3] -2.01% [at 19 µM] | viability change, negative = cytotoxic [4] -8.82% [at 19 µM] | activity change [6] -0.431% [at 18.9 µM, stronger effect = higher value] | activity change, negative = inhibition [7] 15.3% [at 19 µM]

Cc1ccc(-n2[nH]c(C)c(N=Nc3cccc(-c4cccc(C(=O)O)c4)c3O)c2=O)cc1C
inactive: Potency [1] | Potency [2] | Potency [3] | Potency [4] | Potency [5] | Potency [6] | Potency [7] | Potency [9]

COC(=O)C1=C(C)NC(C)=C(C(=O)OCCCN2CCC(c3ccccc3)(c3ccccc3)CC2)C1c1cccc([N+](=O)[O-])c1 (centres undefined)
inactive: Potency [2] | Potency [3] | Potency [6]
active: Potency [1] 21.1 µM | Potency [4] 26.6 µM | Potency [7] 33.5 µM

O=C[C@H](O)[C@H](O)[C@H](O)CO
inactive: Potency [1] | Potency [2] | Potency [3] | Potency [4] | Potency [5] | Potency [6] | Potency [7] | Potency [9]

CCC(C)c1cc([N+](=O)[O-])cc([N+](=O)[O-])c1OC(=O)OC(C)C (centres undefined)
active: Potency [1] 38.6 µM | Potency [5] 68.6 µM | Potency [7] 21.7 µM
inactive: Potency [2] | Potency [3] | Potency [6]

CCCN(CCc1cccs1)[C@H]1CCc2c(O)cccc2C1
active: Potency [1] 26.6 µM
inactive: Potency [10] | Potency [2] | Potency [3] | Potency [4] | Potency [5] | Potency [6]

COc1cccc(OC)c1O
inactive: Potency [1] | Potency [2] | Potency [3] | Potency [4] | Potency [5] | Potency [6] | Potency [7]

COCC(=O)O[C@]1(CCN(C)CCCc2nc3ccccc3[nH]2)CCc2cc(F)ccc2[C@@H]1C(C)C
active: Potency [1] 16.8 µM | Potency [4] 13.3 µM | Potency [5] 26.6 µM | Potency [7] 13.3 µM
inactive: Potency [2] | Potency [3] | Potency [6] | Potency [9]

CC(=O)O[C@@H]1C[C@@H]2CC[C@@]1(C)C2(C)C
inactive: Potency [1] | Potency [2] | Potency [3] | Potency [4] | Potency [5] | Potency [6] | Potency [7] | Potency [9]

Clc1cc(Cl)c(-c2c(Cl)c(Cl)cc(Cl)c2Cl)cc1Cl
inactive: Potency [1] | Potency [2] | Potency [3] | Potency [4] | Potency [5] | Potency [6] | Potency [7] | Potency [9]
